About 83,000 compounds went through this panel and 20% of them were active in at least one assay; those are over-represented in the sample as a whole.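 Results are percent growth after 48 hours of single-concentration exposure. 100 means growth as in untreated cells, lower positive values show inhibition; negative values down to -100 show cell death.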 Active and inactive are the calls of the source. Rule for the calls: active = growth percent below 10; inactive = the rest.

This assay concerns HL-60(TB) leukemia. The assay can be described thus: NCI-60 one-dose screen, 48 h (100 = growth as untreated, 0 = no growth, -100 = all killed). As to conditions: 10 µM unless noted.
Regarding `Cc1ccc(Cn2cc(COc3ccc4c5ccnc(C)c5n(CCCc5ccccc5)c4c3)nn2)cc1`, the growth is 77.6% (inactive).
`CCS(=O)(=O)OCCCl`: the growth was 86.7% (inactive).
The result for `CCCCN(CCCC)C(=O)[C@H](CC)[C@@H]1CC[C@@H](C)[C@@H]([C@H](C)[C@@H](O)[C@@H](C)C(=O)[C@H](CC)C2O[C@]3(C=C[C@@H](O)[C@]4(CC[C@@](C)([C@H]5CC[C@](O)(CC)[C@H](C)O5)O4)O3)[C@H](C)C[C@@H]2C)O1` (stereo not given in full) reads -40.8% (active).
As for `N[C@H](CS)C(=O)O`, the growth is 109% (inactive).
For the compound `Cn1nc(C(F)(F)F)cc1-c1c[nH]c(OCc2ccc(Cl)cc2)c(-c2ccc(Cl)c(C(F)(F)F)c2)c1=O`, the growth was -28% (active).
In the case of `C=C1C(=O)O[C@H]2[C@H]1CC/C(COC(=O)NCc1ccc(Cn3c(=O)sn(CCCCC)c3=O)cc1)=C\CC[C@@]1(C)O[C@@H]21` it was -40.4% (active).
The result for `CC(C)(C)c1ccc([I+]c2ccc(C(C)(C)C)cc2)cc1` reads -38.7% (active); that for `Cc1ccc(C(=O)Nc2ccc(CN3CCN(C)CC3)c(C(F)(F)F)c2)cc1C#Cc1cncc2ncccc12`, -65.1% (active).
Consider `O=C1c2cc(Br)ccc2Oc2cc([N+](=O)[O-])ccc2N1c1ccc(I)cc1F`, for which the growth is 81.2% (inactive).
The result for `Oc1[nH]c2cc(Cl)ccc2c1/C=c1/ccc2c(c1)N=C(c1cc(F)cc(F)c1)N=2` reads -9.98% (active); that for `COc1cccc(CNc2cccc3cn[nH]c23)c1O`, 144% (inactive); that for `Cc1c(NCC(=O)Nc2nc3ccccc3[nH]2)c(=O)n(-c2ccccc2)n1C`, 98.5% (inactive).
As to `CCN(CC)CCC(=O)c1ccc(OC)c2ccccc12`, the growth is 44.2% (inactive).
With `CCN(CC)CCCC(Cc1ccccc1)Nc1c2ccc(Cl)cc2nc2ccc(OC)cc12` (stereo not given), the growth is 19.5% (inactive).
In the case of `Cc1cc(N/N=C/c2nc(-c3ccccc3)oc2C)c2cc(Br)ccc2n1` it was 80% (inactive).
Consider `OCC1OC(O)C(O)C(O)C1O` (stereo not given), for which the growth is 120% (inactive).
In the case of `Nc1c2c(c(O)c3c1=C(CO)C=N3)=NCCS2=O` (stereo not given) it was -42.1% (active); in that of `CS(=O)(=O)Nc1ccc(Nc2c3ccccc3nc3cc(N)ccc23)cc1`, 5.48% (active).
The result for `COc1ccc(/C=C2\COc3ccc(-c4ccccc4)cc3C2=O)cc1O` reads -34% (active).
In the case of `O=C(COc1cccc(/C=C2/Oc3ccccc3C2=O)c1)Nc1nccs1` it was -72.9% (active).
For `Cc1c2ccccc2nc2cc3c(cc12)[C@H]1CC[C@]2(C)C(=O)CC[C@H]2[C@@H]1CC3`, the growth was 97.1% (inactive).
Turning to `COc1ccc(-n2c(C(O)c3ccccc3)nn(CN3CCOCC3)c2=S)cc1` (stereo not given), the growth is 126% (inactive).
On to `CC1(/C=C/c2ccc(-c3ccccc3)cc2)CCn2cnc3ncnc(c32)N1O` (stereo not given), for which the growth is 2.02% (active).
As to `CCn1c(SCc2ccc(C)cc2)nnc1-c1nn(-c2ccc(Cl)cc2Cl)c(-c2ccc(Cl)cc2)c1C`, the growth is -13.1% (active).
The result for `COc1cc(CCC[P+](c2ccccc2)(c2ccccc2)c2ccccc2)cc2c1OCO2` reads 10.3% (inactive); that for `Cc1c(C)n(CC(O)CNC2CCCCC2C)c2ccccc12` (stereo not given), -13.8% (active).
In the case of `C=C1C(=O)O[C@H]2[C@H]1CC/C(COC(=O)NCCc1cccc(OC)c1)=C\CC[C@@]1(C)O[C@@H]21` it was 6.53% (active).
The result for `CCOc1ccc(NC(=O)c2ccoc2COc2ccccc2)cc1` reads 100% (inactive).
For the compound `CS(=O)(=O)c1ccc(C(=O)N/N=C/c2cccc3ccccc23)cc1`, the growth was 37.5% (inactive).
On to `COc1cccc(C(=O)NNc2nc(Cl)nc(N3CCN(C(c4ccccc4)c4ccccc4)CC3)n2)c1`, for which the growth is 0.787% (active).
In the case of `CCN1CCN(CCOc2ccc(CNc3ccc4nc(CCC5CCCCC5)[nH]c4c3)cc2)CC1` it was -12.7% (active).
With `CNC(=O)c1cc(Oc2ccc3nc(NC(=O)Nc4ccc(Cl)c(Cl)c4)sc3c2)ccn1`, the growth was 78.8% (inactive).
The result for `O=C(Cc1nc2cc(Cl)c(Cl)cc2nc1CC(=O)c1cccnc1)c1cccnc1` reads 39.6% (inactive); that for `CCCCCCCC/C=C/CCCCCCCC1=NC(C)(C)CN1CCO`, -61.5% (active); that for `COc1ccccc1NC(=O)C1CC(c2ccc(F)cc2)=NO1` (stereo not given), 103% (inactive).
As to `Cc1c(-c2ccc(C3CCCCC3)cc2)nc2ccc(F)cc2c1C(=O)O`, the growth is 24.8% (inactive).
Consider `N#Cc1cnc2cc(OC[C@@H](O)CO)c(NC(=O)C3CCCC3)cc2c1Nc1ccc(OCc2cccc(F)c2)c(Cl)c1`, for which the growth was -28.8% (active).
The result for `C=C(C)CCCC(C)CC#N` (stereo not given) reads 108% (inactive); that for `COc1ccc(/C(C)=C(\c2ccc(Cl)cc2)c2ccc(OCCCN(C)C)cc2)cc1F`, 66.2% (inactive); that for `COc1ccc(CC(C)=C(c2ccc(OCCN3CCCCCC3)cc2)c2ccc(OCCN3CCCCCC3)cc2)cc1`, -59.8% (active).

Source of the values: PubChem BioAssay (NCI).
